# hiPSC survival: hiPSC single-cell survival enhancement. 360,000 compounds, 0.044% hits. ATPlite luminescence; 100% = ROCK inhibitor wells, 0% = DMSO. AID 602274. survival enhancement, % at 20 µM; in the data active = survival enhancement above about 18%;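 note: cells exposed to compounds for 16 hours before the ATP read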
# LGR2 inh: inhibitors of bursicon-induced Drosophila LGR2 receptor cAMP signaling. 380,000 compounds, 0.35% hits. AID 720647. inhibition, % at 9.99 µM. HEK293 LGR2, CRE-luciferase, bursicon-stimulated, 4 h;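 active = drop in luminescence signal, shown as inhibition above about 50% in the replicate tests, limit read from the data, passing the limit was not always enough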;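 note: agonist challenge used bursicon conditioned medium at about half maximal strength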
# KKLEB cytotox: counter-screen for CF NF-kB inhibitors: cytotoxicity | KKLEB CF airway cells viability, ATPlite luminescence, overnight; stronger effect = lower value; cells stimulated with P. aeruginosa culture filtrate | 360,000 compounds, 0.36% hits | activity change (cytotoxicity), % at 5 µM;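 active = corrected activity change at or below -50% at 5 µM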
# CF NFkB block: cystic fibrosis NF-kB activation inhibition. inhibition, % at 5 µM. 360,000 compounds, 0.86% hits. KKLEB NF-kB-GFP reporter, PAF-induced, GFP fluorescence overnight;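 active = at least 50% inhibition at 5 µM, scaled per plate between neutral and stimulator controls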;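 note: PAF is a Pseudomonas aeruginosa culture filtrate used as stimulus; plate controls were PAF-stimulated DMSO wells for no effect and unstimulated DMSO wells for full effect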
# TWEAK Fn14 block: TWEAK-Fn14 signaling inhibition. 360,000 compounds, 2% hits. inhibition, % at 10 µM. TWEAK-stimulated Fn14 reporter cells, luciferase luminescence, 8 h; in the data active = inhibition above about 50%
# HIF-2a block: blocks HIF-2a reporter activity | 786-0 RCC cells HIF-2a reporter, luciferase luminescence, overnight | inhibition, % at 18.8 µM | 360,000 compounds, 0.72% hits | AID 624352;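 active = inhibition of the luminescence signal of 40% or more relative to plate controls, in a single-dose primary screen at 18.75 µM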
# An asterisk follows results filed as active; · = no result shown; ! = not confirmed by another sample. An excerpt weighted towards active compounds, which were near 2.3% of everything screened.
SMILES,hiPSC survival,LGR2 inh,KKLEB cytotox,CF NFkB block,TWEAK Fn14 block,HIF-2a block
O=C(NOCc1ccccc1)c1ccccc1,3.3,24.7,1.9,4.7,39.9,-124.0
COc1cc(/C=N\NC(=O)c2ccc(-c3ccccc3)cc2)cc(OC)c1O,1.1,-8.2,16.5,-29.4,-5.4,-44.6
O=C(Oc1c(CN2CCOCC2)cc(Cl)c2cccnc12)c1cccs1,-0.7,12.3,3.5,-2.2,1.7,13.0
O=C(c1ccc2c(=O)n(CCc3ccccc3)c(=O)[nH]c2c1)N1CCN(c2ccc(F)cc2)CC1,0.6,0.0,-25.9,2.9,74.4*,-16.8
Cc1ccc(C(C)C)c(OCc2ccc(C(=O)N/N=C/c3cccc(O)c3O)cc2)c1,-1.1,-81.7,0.6,25.2,39.8,71.0*
O=C(c1ccco1)n1c(=S)nc2ccccn21,-2.2,-27.6,7.1,-8.3,-12.1,-209.6
CC1Cc2ccccc2N1C(=O)COC(=O)c1ccccc1NCCO (configuration not stated),-0.5,5.4,2.8,19.6,57.1*,-85.4
O=C1OC(c2ccc(O)cc2)(c2ccc(O)cc2)c2ccccc21,-0.5,4.6,-15.1,16.7,16.7,23.4
Cc1ccc(NC(=O)c2noc3c2CCCCC3)cc1,-0.5,23.6,14.2,-2.7,51.0*,-151.3
CN1C(=O)c2cc(NC(=O)c3cnccn3)ccc2OC[C@@H]2O[C@@H](CC(=O)O)CC[C@@H]21,·,12.6,·,·,·,·
Cc1cc(C)nc(SCCC(=O)Nc2ccccc2)n1,-1.9,-9.1,-0.1,-2.3,-7.2,-8.1
Cc1ccc2nc(-c3cc(-c4ccccc4)no3)cn2c1,-0.6,·,-5.5,-4.2,78.7*,-31.5
COc1ccc(CC(=O)Nc2cccc(S(=O)(=O)N3CCCCCC3)c2)cc1OC,0.0,7.5,-10.3,-1.5,53.2*,21.1
N#C[C@H]1[C@H](c2ccc(C#CC3CCCC3)cc2)[C@H](CO)N1C(=O)Nc1ccc(F)cc1,·,1.6,·,·,·,·
C[C@H](CO)N1C[C@H](C)[C@@H](CN(C)C(=O)c2ccncc2)Oc2ncc(C#C[C@@H](C)O)cc2C1=O,·,-4.3,·,·,·,·
Cc1noc(C)c1S(=O)(=O)Nc1ccc2c(c1)C(=O)N([C@@H](C)CO)C[C@@H](C)[C@H](CN(C)Cc1ccc(Cl)c(Cl)c1)OCCCC[C@@H](C)O2,·,-2.1,·,·,·,·
Nc1ccc(CC(N)c2csc(Nc3cc(Oc4ccccc4)ncn3)n2)cc1 (configuration not stated),-4.4,-7.4,-1.2,3.1,-10.9,17.1
[O-]C(=C(C(=S)Nc1cccc2ccccc12)[n+]1ccccc1)c1ccc2c(c1)OCCO2,-0.7,·,15.2,-20.9,102.9*,72.2*
C[C@@H]1CCCCO[C@H](CN(C)Cc2ccc(Cl)c(Cl)c2)[C@H](C)CN([C@@H](C)CO)C(=O)c2cc(NC(=O)Cc3ccccc3)ccc2O1,·,-5.3,·,·,·,·
COc1ccc(-c2c(C)nn3c(N)c(C#N)cnc23)cc1OC,0.1,·,-8.1,2.2,50.4*,33.7
C/C=C/c1cnc2c(c1)C(=O)N([C@@H](C)CO)C[C@H](C)[C@@H](CN(C)C(=O)NC1CCCC1)O2,·,-6.6,·,·,·,·
C=CC(=O)Nc1cccc(Nc2nc(N[C@H]3CC[C@H](N(C)C)CC3)nc3c2ncn3C(C)C)c1,-4.5,·,-70.0*,84.6*,99.0*,71.5*
O=C(NC1CCCCCCC1)c1cc(COc2ccc3ncccc3c2)on1,0.3,·,-15.7,13.1,51.8*,15.8
CC(=O)NC(c1ccc2ccccc2c1)c1ccc2cccnc2c1O (configuration not stated),0.5,20.1,-2.8,-43.1,9.8,29.2
O=C(C[C@H]1C=C[C@H](NS(=O)(=O)c2ccccc2)[C@@H](CO)O1)NCc1ccccc1F,·,5.3,·,·,·,·
SMILES,hiPSC survival,LGR2 inh,KKLEB cytotox,CF NFkB block,TWEAK Fn14 block,HIF-2a block
COCCn1c(SCC(=O)Nc2ccccc2)nc2c(oc3ccccc32)c1=O,-0.6,-18.0,-4.9,-0.2,-1.7,16.1
CCN(CC)CCOC(=O)c1ccc(NC(=O)/C=C/c2cccs2)cc1,-1.6,-12.4,-0.4,5.1,63.7*,-64.3
C[C@@H]1CN([C@H](C)CO)C(=O)c2cccc(NC(=O)C3CC3)c2O[C@H]1CN(C)Cc1ccc(-c2ccccc2)cc1,·,0.6,·,·,·,·
COC1(OC)N=C(N)C2(C#N)C(c3ccc(F)cc3)C12C#N (configuration not stated),0.7,·,10.4,-0.8,-9.9,11.9
Cc1ccc(C(=O)Nc2ncc(C)s2)o1,-1.7,-18.3,5.0,-5.8,27.9,-127.3
COc1ccc(NS(=O)(=O)c2cccc(NC(=O)c3ccc(S(=O)(=O)N4CCCCCC4)cc3)c2)cc1,-0.7,·,6.1,-5.0,70.2*,14.3
O=C(O/N=C\c1ccc(N2CCCCC2)c([N+](=O)[O-])c1)c1cccc(Cl)c1,3.0,·,1.5,4.1,-8.9,-34.0
S=C(N/N=C1\CCc2ccccc21)NC1CCCCC1,-1.3,9.7,-6.3,14.6,74.2*,-41.2
CC(C)CC#Cc1ccc2c(c1)O[C@@H](CN(C)C(=O)c1cnccn1)[C@@H](C)CN([C@@H](C)CO)S2(=O)=O,·,-0.7,·,·,·,·
Cc1nc(-c2ccc(C(=O)Nc3ccccc3F)cc2)cs1,-5.4,83.2*,-14.6,-32.5,90.1*,15.5
N=c1n(CC(=O)c2ccc([N+](=O)[O-])cc2)c2ccccc2n1Cc1ccccc1,-3.7,-6.3,-31.2,3.4,2.2,12.4
CC(=O)Nc1ccc2nc(NC(=O)COc3ccccc3C)sc2c1,0.3,-26.4,-13.8,1.9,-3.6,-40.4
CC1=C(C(=O)OCCBr)C(c2cccc3ccccc23)NC(=O)N1 (configuration not stated),1.0,5.3,8.0,5.3,52.9*,7.7
CNC[C@H]1Oc2c(NC(=O)Nc3c(C)noc3C)cccc2C(=O)N([C@H](C)CO)C[C@@H]1C,·,-9.9,·,·,·,·
c1ccc(CN2CCN(c3nc(NCc4ccco4)c4ccccc4n3)CC2)cc1,29.8*,·,-21.0,21.1,-15.3,6.6
O=C1C=CC(=O)c2c(O)c(N3CCN(CCO)CC3)c(Cl)c(O)c21,1.5,-22.9,14.6,-23.0,23.9,89.9*
C[C@H]1CN([C@@H](C)CO)C(=O)Cc2cc(NC(=O)CCCCCC(=O)Nc3ccccc3N)ccc2O[C@H]1CN(C)Cc1ccc(C(F)(F)F)cc1,·,-14.1,·,·,·,·
C[C@@H]1CCCCO[C@@H](CN(C)S(=O)(=O)c2ccc(Cl)cc2)[C@@H](C)CN([C@H](C)CO)C(=O)c2cc(NS(C)(=O)=O)ccc2O1,·,17.6,·,·,·,·

# Compound activity (PubChem BioAssay)
